We go through 50 sequences from article PMC6451091, “NextPBM: a platform to study cell-specific transcription factor binding and cooperativity”.

Test [1] addresses PU.1 (IVT) (UniProt P17947 1-270). As to the kind of experiment: protein-binding microarray (PBM); 20 mM HEPES pH 7.9, 100 mM NaCl, 1 mM DTT, 0.2 mg/mL BSA, 0.02% Triton X-100, 2% milk, 0.4 mg/mL salmon testes DNA; 1 h; temperature not stated; high values mean tight binding. The settings on record: dsDNA, one strand shown. The procedure, abridged: (§1)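 Full-length untagged PU.1 was made by coupled human in vitro transcription/translation. It was bound for 1 h to custom double-stranded DNA microarrays carrying 20-bp genomic sites and single-nucleotide variants, 10 probes per site (5 per orientation). The binding buffer was HEPES pH 7.9 with 100 mM NaCl, 2% milk and salmon testes DNA. Bound protein was detected with anti-PU.1 and then a fluorescent secondary antibody. Binding is a z-score from scanned fluorescence after linear-regression normalisation.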

The target is the same in test [2]. The test is described as above. As to conditions: dsDNA, one strand shown. The procedure, abridged:
as §1
This is another data set of the same source.

In all, about 3,700 sequences were measured (“z-score”: median about 4, highest 2% from about 8.4 on). What follows is part of a selection rich in the highest values, with near analogues and random picks from the rest.

In the test with PU.1 (IVT) [1], “GCCTAGCACGAAAGAGGGAAGTGGGCATAGTGCTAGGTCTTGATTCGCTTGACGCTGCTG” returned a binding signal of 4.48 z-score.
In turn, “GCCTAGCACGCAGGGAGGAAGTGGGGAAGGTGCTAGGTCTTGATTCGCTTGACGCTGCTG” displayed a binding signal with PU.1 (IVT) [2] of 3.42 z-score.
As to “GCCTAGCACCAAAAAGGGAAGTGCATGCTGTGCTAGGTCTTGATTCGCTTGACGCTGCTG”, the binding signal in the test with PU.1 (IVT) [1] worked out at 6.52 z-score.
In the case of “GCCTAGCACAGCATGAGGAAGTGTCAGATGTGCTAGGTCTTGATTCGCTTGACGCTGCTG”, in the test with PU.1 (IVT) [2], the binding signal is 4.45 z-score.
In the test with PU.1 (IVT) [1], “GCCTAGCACTTGAAAAGGAAGTGCAACAAGTGCTAGGTCTTGATTCGCTTGACGCTGCTG” gave a binding signal of 2.73 z-score.
On the same count and under the same terms, as for “GCCTAGCACTGAAAGAGGAACTCTCACATGTGCTAGGTCTTGATTCGCTTGACGCTGCTG”, the figure is 4.89 z-score.
On the same count and under the same terms, as for “GCCTAGCACAACAAGAGGAAGTGGCTTTCGTGCTAGGTCTTGATTCGCTTGACGCTGCTG”, the figure is 5.51 z-score.
Regarding “GCCTAGCACAAAAGGAGGAAGTGGTTACAGTGCTAGGTCTTGATTCGCTTGACGCTGCTG”, in the test with PU.1 (IVT) [2], the binding signal is 6.37 z-score.
The same measure, in the same setting: as for “GCCTAGCACAAAAAGAGGAAGAGAGAAAAGTGCTAGGTCTTGATTCGCTTGACGCTGCTG”, the figure is 5.63 z-score.
In the test with PU.1 (IVT) [1], “GCCTAGCACAAAAAGAGGAAGTCGTTTTCGTGCTAGGTCTTGATTCGCTTGACGCTGCTG” showed a binding signal of 8.57 z-score.
The same measure, in the same setting: as for “GCCTAGCACCAAAAGAGGAAGTCATTTATGTGCTAGGTCTTGATTCGCTTGACGCTGCTG”, the figure is 8.11 z-score; as for “GCCTAGCACAAAAAAAGGAAGTCAAAGTCGTGCTAGGTCTTGATTCGCTTGACGCTGCTG”, 6.75 z-score; as for “GCCTAGCACAAAAAGAGGAAGTGCTTTTCGTGCTAGGTCTTGATTCGCTTGACGCTGCTG”, 8.49 z-score.
As to “GCCTAGCACAAAAGAAGGAAGTGGTTTATGTGCTAGGTCTTGATTCGCTTGACGCTGCTG”, the binding signal in the test with PU.1 (IVT) [2] was 6.15 z-score.
In the test with PU.1 (IVT) [1], “GCCTAGCACAAAAAGAGGAAGTCTTTTATGTGCTAGGTCTTGATTCGCTTGACGCTGCTG” registered a binding signal of 8.71 z-score.
Same read-out and setting: as for “GCCTAGCACAAAAAAAGGAAGTGGTGGTTGTGCTAGGTCTTGATTCGCTTGACGCTGCTG”, the figure is 6.87 z-score.
Still for that read-out and setting: the value for “GCCTAGCACAAAAAGAGGAAGTGGTTGTCGTGCTAGGTCTTGATTCGCTTGACGCTGCTG” was 8.71 z-score.
In the test with PU.1 (IVT) [2], “GCCTAGCACAAAAAGAGGAAGAGGAATAGGTGCTAGGTCTTGATTCGCTTGACGCTGCTG” yielded a binding signal of 5.98 z-score.
“GCCTAGCACTATTTGAGGAAGTGTGAGAAGTGCTAGGTCTTGATTCGCTTGACGCTGCTG” showed a binding signal with PU.1 (IVT) [1] of 5.91 z-score.
In the case of “GCCTAGCACTAAAGAGGGAAGTGGGAGCCGTGCTAGGTCTTGATTCGCTTGACGCTGCTG”, the binding signal with PU.1 (IVT) [1] was determined as 3.74 z-score.
The sequence “GCCTAGCACGGAAAGTGGAACTGAAACTTGTGCTAGGTCTTGATTCGCTTGACGCTGCTG” registered a binding signal with PU.1 (IVT) [2] of 1.93 z-score.
On the same count and under the same terms, as for “GCCTAGCACGAAAAGAGGATGTGGATCTGGTGCTAGGTCTTGATTCGCTTGACGCTGCTG”, the figure is 3.52 z-score.
On the same count and under the same terms, the value for “GCCTAGCACAAAAACAGGAACTGGCCAGGGTGCTAGGTCTTGATTCGCTTGACGCTGCTG” was 5.89 z-score.
In the test with PU.1 (IVT) [2], “GCCTAGCACCGAATGAGGAACTGATGCGGGTGCTAGGTCTTGATTCGCTTGACGCTGCTG” had a binding signal of 5.03 z-score.
“GCCTAGCACGAAATGAGGAAGTCAAATTAGTGCTAGGTCTTGATTCGCTTGACGCTGCTG” yielded a binding signal with PU.1 (IVT) [1] of 7.71 z-score.
With “GCCTAGCACAAAAAAAGGAAGTGGAATTAGTGCTAGGTCTTGATTCGCTTGACGCTGCTG”, the binding signal in the test with PU.1 (IVT) [1] was found to be 6.73 z-score.
“GCCTAGCACAATAAGAGGAAGTCAAAATAGTGCTAGGTCTTGATTCGCTTGACGCTGCTG” gave a binding signal with PU.1 (IVT) [2] of 6.65 z-score.
In the test with PU.1 (IVT) [1], “GCCTAGCACAAAAAGAGGAAGTCAAATTGGTGCTAGGTCTTGATTCGCTTGACGCTGCTG” came in with a binding signal of 8.3 z-score.
As for “GCCTAGCACGAGAAGAGGAAGTCAAATAAGTGCTAGGTCTTGATTCGCTTGACGCTGCTG”, in the test with PU.1 (IVT) [2], the binding signal came to 5.64 z-score.
For the sequence “GCCTAGCACAAAAAGAGGAAGTCAAATAAGTGCTAGGTCTTGATTCGCTTGACGCTGCTG”, the binding signal in the test with PU.1 (IVT) [1] came out at 8.51 z-score.
Same read-out and setting: the value for “GCCTAGCACGAAAAGAGGAAGTCAAATTAGTGCTAGGTCTTGATTCGCTTGACGCTGCTG” was 8.43 z-score; that for “GCCTAGCACGAAAAGAGGAAGTCACATTAGTGCTAGGTCTTGATTCGCTTGACGCTGCTG” was 8.62 z-score.
The same measure, in the same setting: the value for “GCCTAGCACGAAAAGAGGAAGTCACATTGGTGCTAGGTCTTGATTCGCTTGACGCTGCTG” was 8.32 z-score; that for “GCCTAGCACGAAAAGAGGAAGTCAGATTAGTGCTAGGTCTTGATTCGCTTGACGCTGCTG” was 8.07 z-score.
On the same count and under the same terms, as for “GCCTAGCACAAAAAGAGGAAGTCAAATTAGTGCTAGGTCTTGATTCGCTTGACGCTGCTG”, the figure is 8.57 z-score; as for “GCCTAGCACGAAAAGAGGAAGTCAAAATAGTGCTAGGTCTTGATTCGCTTGACGCTGCTG”, 8.29 z-score.
Sequence “GCCTAGCACGCTTTAGGGAACTACTGTGGGTGCTAGGTCTTGATTCGCTTGACGCTGCTG” yielded a binding signal with PU.1 (IVT) [2] of 3.58 z-score.
Same read-out and setting: as for “GCCTAGCACCCTAAAGGGAAGTGTAAATAGTGCTAGGTCTTGATTCGCTTGACGCTGCTG”, the figure is 3.27 z-score; as for “GCCTAGCACCAAATCAGGAACTGATGCGGGTGCTAGGTCTTGATTCGCTTGACGCTGCTG”, 3.39 z-score.
Same read-out and setting: as for “GCCTAGCACTTTTATCAGGAAATGACTGGGTGCTAGGTCTTGATTCGCTTGACGCTGCTG”, the figure is 0.896 z-score.
In turn, “GCCTAGCACTCAGGAGGGAAGTGAAGAAAGTGCTAGGTCTTGATTCGCTTGACGCTGCTG” gave a binding signal with PU.1 (IVT) [1] of 2.65 z-score.
In turn, “GCCTAGCACAGATTGTGGAAGTACTGTGAGTGCTAGGTCTTGATTCGCTTGACGCTGCTG” returned a binding signal with PU.1 (IVT) [1] of 2.73 z-score.
On the same count and under the same terms, as for “GCCTAGCACAGAATAGGGAAGTGAGAAATGTGCTAGGTCTTGATTCGCTTGACGCTGCTG”, the figure is 6.39 z-score.
“GCCTAGCACCAGAAAAGGAAGTGGGGGTGGTGCTAGGTCTTGATTCGCTTGACGCTGCTG” registered a binding signal in the test with PU.1 (IVT) [2] of 3.51 z-score.
Still for that read-out and setting: the value for “GCCTAGCACCTGGGAGGGAACTGAAACTCGTGCTAGGTCTTGATTCGCTTGACGCTGCTG” was 0.859 z-score.
Still for that read-out and setting: the value for “GCCTAGCACTGGAAGAGGAAGTGGCACTGGTGCTAGGTCTTGATTCGCTTGACGCTGCTG” was 5.78 z-score; that for “GCCTAGCACCTTTTAAGGAAGTGCTCACTGTGCTAGGTCTTGATTCGCTTGACGCTGCTG” was 4.92 z-score.
In turn, “GCCTAGCACGAAAAGGGGAAGTTGGGTTGGTGCTAGGTCTTGATTCGCTTGACGCTGCTG” gave a binding signal with PU.1 (IVT) [1] of 8.21 z-score.
“GCCTAGCACGAAAAGAGGAAGTGAGAAACGTGCTAGGTCTTGATTCGCTTGACGCTGCTG” gave a binding signal with PU.1 (IVT) [1] of 8.29 z-score.
“GCCTAGCACGAAAAGAGGAAGAGTCTTAGGTGCTAGGTCTTGATTCGCTTGACGCTGCTG”: in the test with PU.1 (IVT) [2], the binding signal worked out at 5 z-score.
